Bioassay records as filed in PubChem BioAssay.
L3MBTL1 block – inhibitors of human L3MBTL1. Q9Y468. AlphaScreen L3MBTL1–H3K9me1 peptide binding. Potency, µM (doses to about 57.1 µM), for inactives: at the highest dose activity, negative = inhibition, most hits filed as inhibitors. 0.66% of 230,000 active; note: % is set by controls: 0 for no effect and ±100 for the full control effect; nearly all actives have a fitted effect of over 60% in size
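Displacement of a biotinylated histone H3(1-15) peptide monomethylated at Lys9 (75 nM) from L3MBTL1 (50 nM) was measured by AlphaScreen after a 30 min room-temperature compound incubation; cefsulodin titration served as intraplate control.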
JMJD2A Tudor – blocks the human JMJD2A Tudor domain; O75164; AlphaScreen JMJD2A-Tudor / H3K4me3 peptide binding; Potency, µM (titrated, usually from 114 µM), inactives show at the top dose activity change, negative = inhibition, most hits filed as inhibitors; 4.4% of 390,000 active; AID 504339; note: % is set by controls: 0 for no effect and ±100 for the full control effect; nearly all actives have a fitted effect of over 50% in size
Sfp PPTase inh – Sfp phosphopantetheinyl transferase inhibition | Q9F4F7 | 3.5% of 310,000 active | AID 1490 | Biochemical Sfp PPTase activity, qHTS | Potency, µM, inactives show largest response in the series, negative = inhibition, most hits filed as inhibitors;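 note: the enzyme is Sfp with the accession as filed and its product quenches rhodamine fluorescence; 0% = enzyme reaction without inhibitor and -100% = no enzyme wells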
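After 15 min at room temperature with compound, 15 nM Sfp received 5 uM rhodamine-CoA plus 12.5 uM BHQ-2-ybbR (50 mM Hepes pH 7.6, 10 mM MgCl2). Rate came from the fluorescence difference over 30 min, ex 525/em 598 nm.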
G9a block – blocks human histone lysine methyltransferase G9a; G9a H3K9 monomethylation, AlphaScreen, 2 h; Potency, µM (highest dose often 102 µM), for the others: at the top dose activity, negative = inhibition, actives largely listed as inhibitors; 8.8% of 350,000 active; AID 504332; note: % is set by controls: 0 for no effect and ±100 for the full control effect; nearly all actives have a fitted effect of over 75% in size
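Step 1: enzyme (final 20 nM) with compound, 15 min RT. Step 2: substrate peptide 500 nM and SAM 20 uM, 2 h RT. Step 3: anti-H3K9me1 antibody and AlphaScreen beads, 10 min, then plate read.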
BAZ2B block – blocks human BAZ2B. Potency, µM (titrated, usually from 114 µM), inactives show at the top dose activity change, negative = inhibition, usual class: inhibitors. 4.4% of 360,000 active. AID 504333. AlphaScreen BAZ2B-H3K14Ac peptide displacement; note: % is set by controls: 0 for no effect and ±100 for the full control effect; nearly all actives have a fitted effect of over 60% in size
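BAZ2B (50 nM) with biotin-H3(5-23)K14Ac peptide (50 nM) in PBS pH 7.4, 0.01% Tween-20, preformed 30 min, then compound 30 min at room temperature; top concentration 110uM. AlphaScreen streptavidin donor/nickel chelate acceptor beads (10 ug/mL final), 20 min dark, signal read.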
HP1b chromo inh – HP1-beta chromodomain-methylated histone interaction inhibition. AlphaScreen HP1-beta / biotin-H3K9me3 peptide binding. P83916. Potency, µM (top dose mostly 114 µM), for inactives: at the top dose activity change, negative = inhibition, most hits filed as inhibitors. 0.56% of 390,000 active. AID 540317; note: nearly all actives have a fitted effect of over 70% in size
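HP1-beta protein (50 nM final) preincubated 30 min at room temperature with biotinylated H3(1-18)K9me3 peptide (50 nM) in PBS pH 7.4, 0.01% Tween-20, then compound added for 30 min. AlphaScreen streptavidin donor/nickel chelate acceptor beads (10 ug/mL final), 30 min dark, luminescence read.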
* marks the source's active call; other numbers are inactive results; ? = inconclusive; . = no result shown; ! = not active in a repeat; [ ] = remark or other dose. Most compounds without a hit are left out; they make up all but 12% or so of the library. Calls come from the whole dose curve; as a rule, active = well fitted curve in the direction sought with a large enough effect; inconclusive = small, poorly fitted or top-dose-only effect, or another doubt; inactive = no such curve, though single readings can be large; an effect the other way counts as inactive or inconclusive. Potency is the fitted concentration of half-maximal effect.

SMILES | L3MBTL1 block | JMJD2A Tudor | Sfp PPTase inh | G9a block | BAZ2B block | HP1b chromo inh
Cn1nc(C(=O)NCCc2ccc(Cl)cc2)c2c1-c1ccccc1SC2 | . | -14% | . | -30%[59 µM] | -4% | 23%
COc1cccc(OC)c1OCCCCN1CCCCC1 | -9% | 40µM* | -4% | 11µM* | 50µM* | -38%
O=C(c1ccccc1)c1ccccn1 | . | -6% | 0% | 11% | -1% | 30%
COc1ccc(-c2c(N)n[nH]c2C)cc1OC | 1% | 0% | 15% | . | -14% | 48%
COc1cc(OC)c(NC(=O)Cn2c(=O)c(C(F)(F)F)nc3ccccc32)cc1Cl | . | -17% | . | -1%[59 µM] | -1% | 13%
C=C(Nc1ccc(OCC)cc1)Nc1ccc(OCC)cc1 | . | . | 18% | -12%[12.7 µM] | . | .
CC[n+]1c(C)sc2cc(OC)ccc21 | . | -10% | -23% | 25µM* | -18% | 28%
CCOC(=O)c1sc(NC(=O)c2ccc(S(=O)(=O)N3CCOCC3)cc2)nc1-c1ccccc1 | -7% | -25% | -8% | 45µM* | 10% | 32%
Cc1ccn2c(-c3csc(NCc4ccco4)n3)c(C)nc2c1 | -8% | 100µM* | ? | 45µM* | ? | -30%
Cc1ccc(C(CC(=O)Nc2cc(C)cc(C)c2)N2Cc3ccccc3C2=O)cc1 (stereo not drawn) | . | -18% | . | ? | -39% | 13%
COC(=O)c1c(NC(=O)COc2cccc(C(F)(F)F)c2)sc2c1CCCC2 | . | -5% | . | 8.9µM* | 1% | 0%
CCC(NC(C)C)C(O)c1ccc(O)c(O)c1 (stereo not drawn) | -4% | ? | ? | 27µM*! | ? | 7%
O=C(NC(=S)Nc1ccccc1N1CCOCC1)c1sc2ccccc2c1Cl | -2% | -29% | -15% | ? | -7% | -7%
Cc1ccc(S(=O)(=O)CC(c2ccccc2)N2CCOCC2)cc1 (stereo not drawn) | . | -9% | 21% | 11%[59 µM] | 4% | 9%
Cc1cc(C(=O)CSc2nnc(-c3cccs3)n2Cc2ccccc2)c(C)n1C | -12% | ? | -23% | ? | . | -22%
O=c1cc(CN2CCN(S(=O)(=O)c3ccc4c(c3)OCCO4)CC2)c2ccc(O)cc2o1 | . | -21% | 1% | 50µM* | -11% | 9%
O=C(NNc1ccccc1[N+](=O)[O-])Nc1cccc(Cl)c1 | . | ? | -11% | -143%[59 µM] | 89µM* | -20%[57 µM]
C#CCOCCOCCOCCNc1nc(N2CCN(C(=O)[C@H]([C@@H](C)O)n3cc(CCCCN)nn3)CC2)nc(N2CCN(C(=O)[C@H]([C@@H](C)CC)n3cc(CCCCN)nn3)CC2)n1 | 6% | -14% | . | 1%[2.33 µM] | -31% | 39%
CCOC(=O)c1cc(-c2ccc(OC(F)F)cc2)nc2c1c(=O)[nH]c(=O)n2C | -1% | -8% | -1% | 5%[59 µM] | 4% | 44%
C/C=C/Cn1c(SCc2ccc(Cl)cc2)nc2c1c(=O)[nH]c(=O)n2C | 2% | 4% | 1% | 45µM* | 1% | 7%
Cn1c(SCC(=O)Nc2ccc(Cl)cc2F)nnc1-c1ccco1 | . | -13% | 10% | 45µM* | -12% | -14%
Cc1cccc(C)c1NC(=O)/C(=C/c1ccco1)c1ccccc1 | . | -18% | 22µM* | 32µM* | -37% | 1%
Cc1ccc(-n2ncc3c(N4CCCCC4)ncnc32)cc1 | . | 17% | . | 7%[59 µM] | 72% | 63%
